In the OligoGym collection:

What was measured:
Test in all cases: pooled miR-30 sensor sort-seq; sequence = guide strand
Conditions in all cases: shRNA
LILRA4 = target: LILRA4
LILRB3 = target: LILRB3
LIG4 = target: LIG4
LIMK2 = target: LIMK2
LIPA = target: LIPA
LRCH2 = target: LRCH2
LRRC14 = target: LRRC14
LPAR3 = target: LPAR3
LONP1 = target: LONP1
LRDD = target: LRDD
Further: reference of the scale not given here.

Sequence: TCCTTGTACAGAGTGTATCTGA
- sensor-assay potency score (higher = more potent) (LILRA4): -0.799

Sequence: TGACTGTCCAGCTCCACCCTGT
- sensor-assay potency score (higher = more potent) (LILRB3): -0.563

Sequence: TAAAAGGTCGTTTACTTGCTGT
- sensor-assay potency score (higher = more potent) (LIG4): -0.0412

Sequence: TTGTTGAGAAGTCTGTTGCTTT
- sensor-assay potency score (higher = more potent) (LILRB3): -0.0209

Sequence: TAGCCGTAGCATCTGAATGTAC
- sensor-assay potency score (higher = more potent) (LILRA4): -0.777

Sequence: ATGAACTTGAGCACATTGGGGT
- sensor-assay potency score (higher = more potent) (LIMK2): -0.105

Sequence: TATTAGTCATCTTTGAGTCAGG
- sensor-assay potency score (higher = more potent) (LILRB3): -0.452

Sequence: TTGTGTGCACCGTAGCACCTGT
- sensor-assay potency score (higher = more potent) (LILRB3): -0.532

Sequence: TTTTAGATCATTAAGTCTCATA
- sensor-assay potency score (higher = more potent) (LIG4): -0.76

Sequence: TAGTCCACTGACATACTCTGGT
- sensor-assay potency score (higher = more potent) (LIG4): 0.198

Sequence: TTAGTCATCTTTGAGTCAGGTG
- sensor-assay potency score (higher = more potent) (LILRB3): -0.0536

Sequence: TTGCTGACTAACACCAAGCTTT
- sensor-assay potency score (higher = more potent) (LIG4): -0.307

Sequence: TTTATGCAGTCGGTACTCCTGG
- sensor-assay potency score (higher = more potent) (LILRB3): -0.617

Sequence: AATCTGACTTCTTTTGTGCTGG
- sensor-assay potency score (higher = more potent) (LILRA4): 0.00913

Sequence: TAATGGAGGAAGCATCTTCTAC
- sensor-assay potency score (higher = more potent) (LILRA4): -1.03

Sequence: TTGTGTGCGCCGTAGCATCTGT
- sensor-assay potency score (higher = more potent) (LILRA4): -0.739

Sequence: TAGTTTGCTGACTAACACCAAG
- sensor-assay potency score (higher = more potent) (LIG4): -1.17

Sequence: TTTGGGTAGGTTTTCTGCCTGC
- sensor-assay potency score (higher = more potent) (LILRA4): -0.143

Sequence: TAACACAAAACTCTACATCTTC
- sensor-assay potency score (higher = more potent) (LIG4): 0.104

Sequence: TTGATCTCAGACGCAACGGGGG
- sensor-assay potency score (higher = more potent) (LILRA4): -1.08

Sequence: TTTTCATAGCCGTAGCATCTGA
- sensor-assay potency score (higher = more potent) (LILRA4): -1.2

Sequence: TTTCTCTGGTCAGATGTCCTGT
- sensor-assay potency score (higher = more potent) (LILRB3): -0.223

Sequence: TTGATTGTTGAGAAGTCTGTTG
- sensor-assay potency score (higher = more potent) (LILRB3): -0.405

Sequence: TTCCTTTCTGTAAACATCTTGG
- sensor-assay potency score (higher = more potent) (LIG4): -0.486

Sequence: TAGCTTTTTATTATTAACCATC
- sensor-assay potency score (higher = more potent) (LIG4): -1.43

Sequence: TTCTCTCCTGAGGTCACCGTGG
- sensor-assay potency score (higher = more potent) (LILRA4): -1.07

Sequence: TAGGTTTTCTGCCTGCACCCGG
- sensor-assay potency score (higher = more potent) (LILRA4): -0.532

Sequence: TTTCTGTAAACATCTTGGCTTC
- sensor-assay potency score (higher = more potent) (LIG4): -0.577

Sequence: TTTATTGTTACATTTGGCCTTA
- sensor-assay potency score (higher = more potent) (LIG4): 0.231

Sequence: TTCCGTCTAAGGGTCAAGCTGT
- sensor-assay potency score (higher = more potent) (LILRB3): -0.222

Sequence: TTATGCAGTCGGTACTCCTGGG
- sensor-assay potency score (higher = more potent) (LILRB3): -0.343

Sequence: TACAAAGTAGTATTCGCCCTGC
- sensor-assay potency score (higher = more potent) (LIPA): -0.272

Sequence: TTACAAAGTAGTATTCGCCCTG
- sensor-assay potency score (higher = more potent) (LIPA): 0.166

Sequence: TTGTTCATCTATTTGATCCTTC
- sensor-assay potency score (higher = more potent) (LRCH2): 0.648

Sequence: TACTTGTAAATGATGCAGCTTT
- sensor-assay potency score (higher = more potent) (LRCH2): 0.0854

Sequence: ATGCACATAGTGGAGCCGCAGG
- sensor-assay potency score (higher = more potent) (LRRC14): -1.72

Sequence: TTGACAGTCAAAGTTTTTGAAA
- sensor-assay potency score (higher = more potent) (LPAR3): -1.6

Sequence: TTCCTCTTGACGTACACGTAGA
- sensor-assay potency score (higher = more potent) (LPAR3): -0.848

Sequence: ATGAGGTTGGACACTGTCCAGA
- sensor-assay potency score (higher = more potent) (LPAR3): -1.36

Sequence: TTTATTACAAGAGAAATCCAGC
- sensor-assay potency score (higher = more potent) (LRCH2): -0.214

Sequence: TTGTCCTCGCCATCCACGGAGG
- sensor-assay potency score (higher = more potent) (LRRC14): -1.48

Sequence: TTAAACATCAGGAATACATAGG
- sensor-assay potency score (higher = more potent) (LPAR3): -0.219

Sequence: TTGAAGCGCAGGTCCACGCGGC
- sensor-assay potency score (higher = more potent) (LRRC14): -0.0617

Sequence: TTGAGGTGGGCAGCATGTGGGC
- sensor-assay potency score (higher = more potent) (LRRC14): -1.24

Sequence: TTTATTATTACTGACGACCAAA
- sensor-assay potency score (higher = more potent) (LRCH2): -1.09

Sequence: TACCACTGTCTTCTTGTCCATG
- sensor-assay potency score (higher = more potent) (LRRC14): -0.472

Sequence: TTGCAATGGATTGTTATCCAAA
- sensor-assay potency score (higher = more potent) (LRCH2): -1.31

Sequence: TTCATCTATTTGATCCTTCTGA
- sensor-assay potency score (higher = more potent) (LRCH2): 0.249

Sequence: TAAGACAGTCATCACCGTCTTC
- sensor-assay potency score (higher = more potent) (LPAR3): -0.295

Sequence: TTCTTCTCATTGTAAATCCTGG
- sensor-assay potency score (higher = more potent) (LRCH2): -0.64

Sequence: TTCCACACCATCATCCAAGAGG
- sensor-assay potency score (higher = more potent) (LRRC14): -1.09

Sequence: TATTACTTGTAAATGATGCAGC
- sensor-assay potency score (higher = more potent) (LRCH2): 0.387

Sequence: TGGCACTGCAGCACCTGCCGTG
- sensor-assay potency score (higher = more potent) (LRRC14): -0.778

Sequence: TTCATCTGCTGAGACACTCTTT
- sensor-assay potency score (higher = more potent) (LRCH2): 0.135

Sequence: TTGCAGACTGCACCTTGGCTAA
- sensor-assay potency score (higher = more potent) (LPAR3): -1.28

Sequence: TAGCAGTCCACAGGGAAGGGGT
- sensor-assay potency score (higher = more potent) (LRRC14): -0.698

Sequence: TAACACCTTCTCCACTTGCTTC
- sensor-assay potency score (higher = more potent) (LONP1): -1.18

Sequence: TACAGGTCCAAGCTCAGCCGGT
- sensor-assay potency score (higher = more potent) (LRDD): -1.52

Sequence: TTGTCCATGAAGGCCACCTTGA
- sensor-assay potency score (higher = more potent) (LRRC14): -1.21

Sequence: TATCCATTCTGCAACATGCTTG
- sensor-assay potency score (higher = more potent) (LRCH2): -0.471
